TDP1 cell noCPT – qHTS for Inhibitors of human tyrosyl-DNA phosphodiesterase 1 (TDP1): qHTS in cells in absence of CPT; 15% of 420,000 active; Potency, µM (highest dose often 46.2 µM), for the others: at the top dose activity change, negative = growth inhibition, hits mostly inhibitors; DT40 Tdp1-/- hTDP1 cells, no CPT, ATP luminescence, 48 h; also: potency is read from the fitted curve at half-maximal effect; nearly all actives have a fitted effect of over 55% in size
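Growth kinetics read by CellTiter-Glo luminescence after ≥48 hr at 37 °C. Cells: DT40 Tdp1-/- stably carrying human TDP1, 400 per well, compound exposure in the absence of CPT (DMSO vehicle).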
IL-1B inflam inh – inflammasome signaling inhibition, IL-1 beta readout | THP-1 LPS/ATP IL-1B secretion, AlphaLISA, 16 h; stronger effect = lower value | activity change, % at 57.5 µM | 4.7% of 360,000 active | AID 743279; in the data active = activity change below about -50%; inconclusive = mostly about -30% to -49%
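Secreted IL-1B measured by AlphaLISA bead assay after 16 h compound exposure of THP-1 cells; compounds (final up to 57.5 uM) added 1 h before LPS (250 ng/mL) and ATP (1.25 mM) stimulation; lower signal means less secretion.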
Giardia kill – Giardia lamblia killing; 0.15% of 340,000 active; AID 540267; activity change, % at 7.66 µM, hits read low; Giardia lamblia trophozoite viability; in the data active = activity change below about -80%; inconclusive = between about -30% and that limit;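 also: parasites exposed to compound for two days anaerobically before the ATP read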
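Viability, read as ATP luminescence: trophozoites at 100 cells/well, compound added, 48 hrs anaerobic at 37 deg C, then 15-30 min room-temperature development before reading.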
TDP1 block – blocks human tyrosyl-DNA phosphodiesterase 1 | recombinant TDP1, AlphaScreen DNA substrate cleavage | Potency, µM (titrated, usually from 130 µM), for the others: at the highest dose activity change, negative = inhibition, usual class: inhibitors | 0.28% of 350,000 active | AID 485290; also: potency is read from the fitted curve at half-maximal effect; nearly all actives have a fitted effect of over 40% in size
Target sequence (Q9NUW8 whole entry, looked up): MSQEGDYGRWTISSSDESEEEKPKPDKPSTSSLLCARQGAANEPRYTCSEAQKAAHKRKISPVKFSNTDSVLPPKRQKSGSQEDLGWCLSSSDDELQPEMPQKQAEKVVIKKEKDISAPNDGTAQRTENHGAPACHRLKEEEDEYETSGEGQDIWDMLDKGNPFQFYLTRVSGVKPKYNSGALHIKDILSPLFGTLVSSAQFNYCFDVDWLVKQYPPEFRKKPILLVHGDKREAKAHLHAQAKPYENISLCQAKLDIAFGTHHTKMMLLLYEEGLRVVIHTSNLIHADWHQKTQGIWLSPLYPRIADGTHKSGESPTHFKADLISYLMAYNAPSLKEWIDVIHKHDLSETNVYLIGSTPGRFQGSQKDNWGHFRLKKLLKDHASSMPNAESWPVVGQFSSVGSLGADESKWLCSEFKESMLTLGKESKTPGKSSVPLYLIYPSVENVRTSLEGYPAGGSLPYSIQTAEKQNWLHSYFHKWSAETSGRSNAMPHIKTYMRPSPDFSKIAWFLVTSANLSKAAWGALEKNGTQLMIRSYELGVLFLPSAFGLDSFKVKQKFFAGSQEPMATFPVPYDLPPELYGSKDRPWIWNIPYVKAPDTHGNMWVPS
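Recombinant human Tdp1 (E. coli-expressed, 1 nM final) preincubated with compounds 15 min at room temperature, then 5'-biotin/3'-phosphotyrosine-FITC DNA substrate (15 nM final) added for 5 min. AlphaScreen beads (10 ug/ml final) added 10 min; cleavage lowers signal.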
ELG1 repair inh – inhibitors of ELG1-dependent DNA repair in HEK293T cells; HEK293T ELG1-luciferase reporter, luminescence, 16 h; DNA damage induced by 5-fluorouridine; Potency, µM (series often up to 46.1 µM), without a hit: at the top dose activity change, negative = inhibition, actives largely listed as inhibitors; 2.3% of 330,000 active; AID 504467; also: potency is read from the fitted curve at half-maximal effect; nearly all actives have a fitted effect of over 55% in size
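Reporter activity after DNA damage by 5-fluorouridine is monitored. Compound-treated cells incubate 16 hr at 37 °C, then ONE-Glo is added for 30 min before luminescence reading.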
DT40 TDP1 CPT – growth inhibition of DT40 Tdp1-/-;hTDP1 cells with camptothecin (screen for TDP1 inhibitors) | AID 686979 | Potency, µM (series often up to 46.2 µM), inactives show top-dose activity change, negative = growth inhibition, usual class: inhibitors | 12% of 420,000 active | chicken DT40 Tdp1-/-;hTDP1 cells + 20 nM CPT, ATP luminescence, 48 h; also: potency is read from the fitted curve at half-maximal effect; nearly all actives have a fitted effect of over 55% in size
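Chicken DT40 Tdp1-/- cells complemented with human TDP1, 400 cells/well, exposed to compounds plus 20 nM camptothecin for at least 48 h at 37 C; viability read as ATP content by CellTiter-Glo luminescence.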
Numbers without * were called inactive; ? = inconclusive; . = no result shown; [ ] = dose if it differs, or a comment. An excerpt weighted towards active compounds, which were near 19% of everything screened. Unless noted, calls follow the shape of the dose curve; as a rule, active = well fitted curve in the direction sought with a large enough effect; inconclusive = small, poorly fitted or top-dose-only effect, or another doubt; inactive = no such curve, though single readings can be large; an effect the other way counts as inactive or inconclusive. % is scaled to controls: 0 for no effect and ±100 for the full control effect.

SMILES	TDP1 cell noCPT	IL-1B inflam inh	Giardia kill	TDP1 block	ELG1 repair inh	DT40 TDP1 CPT
O=S(=O)(Nc1ncnc2sc3c(c12)CCC3)c1ccc(Cl)s1	13µM*	41	1	-3%	0%	?
CC(C)=CCC1=C(OCC(=O)O)C(=O)c2ccccc2C1=O	29µM*	15	-16	0%	-26%	23µM*
COc1ccc(CN(C)Cc2nc(Cc3cccc(F)c3)no2)c2cccnc12	2.9µM*	1	-25	3%	?	12µM*
CCOC(=O)COc1ccc2c3c(c(=O)oc2c1)CCCC3	5%	23	14	2%	15%	-3%
COc1ccc(CNC(=O)C2Cc3c(-c4ccc5c(c4)OCO5)ccnc3O2)cc1OC (centres undefined)	12µM*	-5	.	.	.	18µM*
O=c1[nH]c(COc2ccc(Cl)cc2Cl)nc2ccccc12	4%	-13	1	1%	?	-15%
CCC(=O)Nc1cc(C(=O)OC(C(=O)c2ccc(C)c(C)c2)c2ccccc2)ccc1C (centres undefined)	?	-59*	44	2%	-19%	18µM*
Cc1cc(Cl)ccc1OCC(=O)NN1C(=O)C2C3C=CC(C3)C2C1=O (centres undefined)	-6%	-14	6	8%	0%	22%
Cc1cc(C)c(C#N)c(SCC(=O)Nc2ccccc2C(N)=O)n1	10µM*	-15	-12	2%	?	?
CCN(CC(O)COc1ccc(OCC(O)CN(CC)C2CCCCC2)cc1)C1CCCCC1 (centres undefined)	?	-66*	-10	.	.	?
O=C(CCc1ccccc1)NNC(=S)NC(=O)c1ccccc1	15µM*	0	8	9%	14%	7.3µM*
Cc1cccc(CNC(=O)Cc2csc3ccccc23)c1	-21%	.	27	-3%	.	14%
O=C(CSc1nc2ncc(Br)cc2[nH]1)c1ccc([N+](=O)[O-])cc1	?	0	-25	6%	4%	18µM*
Cc1cc(C(=O)OC(C(=O)Nc2ccc(C)c(Cl)c2)c2ccccc2)c(C)o1 (centres undefined)	29µM*	-26	-4	-1%	-25%	23µM*
COc1cc(C2c3cc4c(cc3OC(N3CCCCC3)C2C)OCO4)cc(OC)c1O (centres undefined)	?	25	-4	.	.	?
C[C@@H]1CN([C@@H](C)CO)S(=O)(=O)c2ccc(Br)cc2O[C@H]1CN(C)Cc1ccccc1F	10µM*	-23	.	.	.	15µM*
NNC(=O)c1cc2ccccc2cc1NS(=O)(=O)c1ccccc1	7%	47	-17	.	-2%	3%
C=CCN1CCc2c(cc(O)c(O)c2Br)[C@@H](c2ccccc2)C1	7.3µM*	106	7	13%[56.1 µM]	.	?
Cc1ccc(S(=O)(=O)/N=C2\C=C(NS(=O)(=O)c3ccccc3)C(=O)c3ccccc32)c(C)c1	?	16	-8	.	.	15µM*
Cc1ccc2nc(-c3ccc(C)o3)c(Nc3ccc4c(c3)OCO4)n2c1	?	.	23	1%	.	?
CC(C)c1ccc(Nc2c([N+](=O)[O-])c(=O)n(C)c3ccccc23)cc1	?	-66*	0	4%	-19%	1%
O=S(=O)(Nc1ncnc2sc3c(c12)CCC3)c1cc(F)ccc1F	-17%	0	28	3%	2%	-27%
Cc1ccnc(Sc2ccc([N+](=O)[O-])cc2[N+](=O)[O-])n1	0.58µM*	-104*	3	5%	?	0.73µM*
Cn1c(Oc2ccccc2NCc2cc(Br)ccc2O)cc(=O)n(C)c1=O	23µM*	9	-1	5%	?	18µM*
C=CCn1c(C)cc(C(=O)CSc2nc3ccccc3o2)c1C	?	-80*	-11	6%	?	16µM*
